Among all 360,000 compounds or so, about 4,600 (1.3%) were called active.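 How the source made its calls: active means percent inhibition above its own plate's cutoff, namely the mean of that plate's compound wells plus 3 SD; inactive means the rest.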 The entries come from a sample that favours actives as a whole.
target: Muscarinic acetylcholine receptor M1 (Homo sapiens) (UniProt P11229); experiment: CHRM1 blockers of acetylcholine calcium response – CHO-K1 cells, Fluo-8 calcium fluorescence, 1536-well, primary screen (AID 588852); conditions: CHO-K1 hM1, Fluo-8 calcium fluorescence, ACh EC80 antagonist; at 3 µM; active compounds read high;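 further: peak over basal fluorescence ratio during 140 s after agonist addition; 0% = ACh EC80 plus DMSO and 100% = DMSO alone without agonist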
Sequence (P11229 whole entry, looked up): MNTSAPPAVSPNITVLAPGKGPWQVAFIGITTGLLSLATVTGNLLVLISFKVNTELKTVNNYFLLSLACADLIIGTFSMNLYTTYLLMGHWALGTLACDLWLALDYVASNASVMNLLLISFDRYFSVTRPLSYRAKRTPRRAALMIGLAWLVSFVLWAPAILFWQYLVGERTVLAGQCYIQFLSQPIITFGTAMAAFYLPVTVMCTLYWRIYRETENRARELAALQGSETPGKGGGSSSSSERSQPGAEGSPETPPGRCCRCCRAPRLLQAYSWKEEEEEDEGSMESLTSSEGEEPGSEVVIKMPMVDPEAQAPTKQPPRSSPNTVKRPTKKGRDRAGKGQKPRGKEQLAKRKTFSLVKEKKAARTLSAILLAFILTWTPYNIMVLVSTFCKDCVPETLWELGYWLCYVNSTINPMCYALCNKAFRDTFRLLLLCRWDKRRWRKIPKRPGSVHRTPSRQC

inhibition, active:
CN(C)CCOC(=O)C(c1ccccc1)C1(O)CCCC1 (centres undefined) 99.4%, CN(CC(=O)Nc1ccc(S(=O)(=O)N2CCCC2)cc1)Cc1ccc(Cl)c(Cl)c1 34.9%, CCOC(=O)[C@H]1[C@H]2COc3ccc(C)cc3[C@@H]2N2C(=O)CN(Cc3ccc(F)cc3)C(=O)[C@@]12C 35.9%, CN1CCN(C2Cc3ccc(Cl)cc3Sc3ccc(F)cc32)CC1 (centres undefined) 60%, CN(C)CC/C=C1\c2ccccc2CSc2ccccc21 96.1%, OC[C@@H]1CN(Cc2ccc(-c3ccccc3)cc2)C[C@H](n2cnc3c(NC4CCCC4)ncnc32)O1 32%, COc1ccc(NC(=O)CN(C)C(=O)c2cccc(S(=O)(=O)N3CCN(c4ccccc4)CC3)c2)cc1 57.7%, CC(C(=O)Nc1ccc(S(=O)(=O)N2CCCC2)cc1)N(C)Cc1ccc(F)cc1 (centres undefined) 53.5%

inhibition, inactive:
O=C(NCCN1CCOCC1)c1ccccc1N1C(=O)[C@@H]2Cc3c([nH]c4ccccc34)C(c3cccc(Cl)c3)N2C1=O (some centres undefined) 9.91%, COc1cc(CCN=Cc2ccccc2O)c([N+](=O)[O-])cc1OC 1.04%, CC(Oc1cc2oc(=O)c3c(c2cc1Cl)CCCC3)C(=O)NCc1ccncc1 (centres undefined) 1.37%, COC(=O)c1ccc(NC(=O)CSc2nnc(-c3ccncc3)n2C)cc1 -9.95%, Cc1ccc(-n2ncc3c2CCCC3NC(=O)c2cnccn2)cc1C (centres undefined) -17.9%, C[C@@H]1CN([C@@H](C)CO)C(=O)CCCn2nncc2CO[C@H]1CN(C)Cc1ccc(C(F)(F)F)cc1 -8.15%, O=C(CN1CCN(c2ccc(F)cc2)CC1)Nc1cccc(C(F)(F)F)c1 -30.1%, CCOC1CS(=O)(=O)CC1OCC (centres undefined) -4.01%, Cc1cccc(-n2ncc3c(=O)[nH]c(SCC(=O)Nc4cc(C)on4)nc32)c1 -7.77%, O=[N+]([O-])c1ccc(CN2CC(N3CC=CC3)CS2(=O)=O)cc1 (centres undefined) 7.78%, CC(=O)N1CCc2c(sc(NC(=O)CCS(=O)(=O)c3ccc(C)cc3)c2C(N)=O)C1 -9.37%, CN(C)C1=NC[C@H](Cc2ccccc2)N1CCc1ccc(F)cc1 9.98%, Cc1ccc(S(=O)(=O)N2CCN(Cc3cccc(C)c3O)CC2)cc1 4.67%, CCOc1ccc2[nH]c(=S)sc2c1 -3.12%, Nc1nc2c(ncn2[C@@H]2O[C@H](CNS(=O)(=O)N3CCc4ccccc4C3)[C@@H](O)[C@H]2O)c(=O)[nH]1 -4.64%, C[C@H]1CN([C@@H](C)CO)C(=O)CCCn2cc(nn2)CO[C@@H]1CN(C)S(=O)(=O)c1cccc(C#N)c1 -7.84%, CN(C)Cc1ccccc1C1(O)c2ccccc2CSc2ccccc21 (centres undefined) 20.6%, COc1ccc(C2CC(c3cccs3)=NN2C(=O)CSc2nncs2)cc1OC (centres undefined) -3.74%, COc1cc(OC)c(C2=NOC(C(=O)Nc3c(C)n(C)n(-c4ccccc4)c3=O)C2)cc1Cl (centres undefined) -4.11%, O=C(CCCOc1ccc(Cl)cc1Cl)NNC(=O)C1CCC1 -17.9%, O=C1CCN(CCc2ccccc2)CCN1CCOc1ccccc1 -21.3%, Cc1cc(NC(=O)c2cc3ccccc3o2)no1 0.12%, COC(=O)c1ccc2nc(-c3ccc(OC)c(OC)c3)c(Cc3ccccc3)n2c1 -24%, CC(C)C(=O)Nc1nnc(Sc2ccc(N(C)C)cc2)s1 -14.1%, O=C(C1CCC1)N1CCc2cc(S(=O)(=O)NCc3cccnc3)ccc21 -15.2%, O=C(NC1CCCCC1)c1ccc2c(=O)n(CC3CCCO3)c(=O)[nH]c2c1 (centres undefined) -13.8%, CCN(CCCNC(=O)c1ccc2c(c1)NC(=O)CN2C)c1cccc(C)c1 8.18%, COc1cc(C(=O)NCc2ccc3c(c2)cc(C)n3C)cc(OC)c1OC -1.03%, CC(=O)Nc1cc(-c2ccc(N3CCN(C)CC3)cc2)cn2c(-c3ccc(F)cc3)cnc12 -18.1%, CC(C)CCNC(=O)c1[nH]c(C(F)(F)F)nc1-c1ccccc1 -26.6%, CC(=O)N[C@H]1[C@H]([C@H](O)[C@H](O)CO)OC(C(=O)O)=C[C@@H]1O -23.4%, CCOC(=O)c1ccc(-c2ccc3ncnc(N(C)Cc4sccc4C)c3c2)o1 -1.82%, CCCOc1ccc(N2CC(C(=O)Nc3ccccn3)CC2=O)cc1 (centres undefined) -17.6%, CC(=O)c1c(O)cc2n(c1=O)-c1ccc(Cl)cc1C2(C)C -13.4%, CC(=O)c1c(N)n(C)c(=O)n(C)c1=O -33.5%, CCCNC(=S)NC1CC2CCCC(C1)N2CC(C)C (centres undefined) 29.5%

Source: PubChem BioAssay AID588852 (The Scripps Research Institute Molecular Screening Center, 2011)
